Results reported in PubChem BioAssay AID1159580 (chemical genetic matrix, 2015).
About 2,000 (36%) of roughly 5,500 compounds were called active. Inconclusive results (about 18%) are left out. No stated cut-off is given here; in the data, active means normalized growth mostly below about 0.91 (no sharp cut-off); inconclusive means no clear call, values can overlap the other calls; inactive means mostly above about 0.92. The list shows a part of the results.

Test: chemical genetic growth profiling, strain panel (AID 1159580);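 further: tested at 20 µM; growth read once vehicle control cultures reached saturation at 30 °C; 1 = growth at the plate median or of vehicle wells; lower values mean less growth of the strain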
Settings: S. cerevisiae deletion strains, growth OD

Measured: normalized growth

CC(C)(C)NCC(O)c1cc(Cl)c(N)c(Cl)c1 (centres undefined)
inactive: locus YAL013W, strain DEP1, active compounds read low 1.01 | locus YAL021C, strain ccr4, active compounds read low 0.985 | locus YAL026C, strain drs2, active compounds read low 1 | locus YAL030W, strain snc1, active compounds read low 1 | locus YBL061C, strain skt5, active compounds read low 1 | locus YBR009C, strain hhf1, active compounds read low 1 | locus YBR021W, strain FUR4, active compounds read low 1 | locus YBR023C, strain chs3, active compounds read low 1 | locus YBR171W, strain sec66, active compounds read low 1 | locus YBR229C, strain ROT2, active compounds read low 1.01 | locus YBR231C, strain swc5, active compounds read low 0.992 | locus YBR279W, strain paf1, active compounds read low 1.01 | locus YCL011C, strain gbp2, active compounds read low 1.01 | locus YCL016C, strain dcc1, active compounds read low 0.998 | locus YCL029C, strain bik1, active compounds read low 0.993 | locus YCL061C, strain MRC1, active compounds read low 1.01 | locus YCL069W, strain vba3, active compounds read low 0.992 | locus YCR088W, strain abp1, active compounds read low 0.998 | locus YDL005C, strain med2, active compounds read low 0.996 | locus YDL035C, strain GPR1, active compounds read low 1.01 | locus YDL040C, strain nat1, active compounds read low 0.988 | locus YDL074C, strain BRE1, active compounds read low 1 | locus YDL101C, strain DUN1, active compounds read low 1.01 | locus YDL134C, strain PPH21, active compounds read low 1.02 | locus YDL185W, strain tfp1, active compounds read low 1 | locus YDL192W, strain arf1, active compounds read low 1 | locus YDR001C, strain nth1, active compounds read low 0.995 | locus YDR069C, strain doa4, active compounds read low 0.989 | locus YDR101C, strain arx1, active compounds read low 0.983 | locus YDR137W, strain rgp1, active compounds read low 1 | locus YDR150W, strain NUM1, active compounds read low 1.02 | locus YDR159W, strain sac3, active compounds read low 0.978 | locus YDR162C, strain NBP2, active compounds read low 1 | locus YDR195W, strain ref2 0.961 | locus YDR297W, strain sur2, active compounds read low 1 | locus YDR318W, strain mcm21, active compounds read low 0.994 | locus YDR334W, strain swr1, active compounds read low 1 | locus YDR335W, strain msn5, active compounds read low 0.994 | locus YDR388W, active compounds read low 0.992 | locus YDR392W, strain spt3, active compounds read low 0.876 | locus YDR502C, strain sam2, active compounds read low 1.01 | locus YEL003W, strain gim4, active compounds read low 1 | locus YEL037C, strain rad23, active compounds read low 0.998 | locus YEL061C, strain CIN8 (second series), active compounds read low 1 | locus YEL061C, strain CIN8, active compounds read low 1.01 | locus YER015W, strain faa2, active compounds read low 0.999 | locus YER016W, strain bim1, active compounds read low 1 | locus YER110C, active compounds read low 0.998 | locus YER111C, strain swi4, active compounds read low 1.01 | locus YER155C, strain BEM2 (second series), active compounds read low 1.01 | locus YER155C, strain BEM2, active compounds read low 1.02 | locus YER167W, strain BCK2, active compounds read low 1.01 | locus YFR010W, strain ubp6, active compounds read low 0.994 | locus YGL078C, strain dbp3, active compounds read low 1.01 | locus YGL086W, strain mad1, active compounds read low 0.997 | locus YGL167C, strain pmr1, active compounds read low 1 | locus YGL173C, strain kem1, active compounds read low 0.996 | locus YGL227W, strain vid30, active compounds read low 1 | locus YGL240W, strain doc1, active compounds read low 0.98 | locus YGL248W, strain PDE1, active compounds read low 1 | locus YGL253W, strain hxk2, active compounds read low 0.984 | locus YGR078C, strain PAC10, active compounds read low 1.01 | locus YGR135W, strain pre9, active compounds read low 1.01 | locus YGR229C, strain SMI1, active compounds read low 1.01 | locus YGR252W, strain gcn5, active compounds read low 1.04 | locus YHR013C, strain ard1, active compounds read low 0.983 | locus YHR027C, strain rpn1, active compounds read low 0.994 | locus YHR030C, strain SLT2, active compounds read low 1.01 | locus YHR079C, strain IRE1 (second series), active compounds read low 1 | locus YHR094C, strain hxt1, active compounds read low 1 | locus YHR129C, strain ARP1, active compounds read low 1.02 | locus YHR142W, strain chs7, active compounds read low 0.997 | locus YHR200W, strain rpn10, active compounds read low 1 | locus YIL066C, strain RNR3, active compounds read low 1.01 | locus YIL073C, strain SPO22, active compounds read low 1 | locus YIL125W, strain kgd1, active compounds read low 1 | locus YIR030C, strain dcg1, active compounds read low 0.995 | locus YJL092W, strain hpr5, active compounds read low 0.997 | locus YJL095W, strain BCK1 (second series), active compounds read low 1 | locus YJL095W, strain BCK1, active compounds read low 1.01 | locus YJL115W, strain asf1, active compounds read low 1 | locus YJL129C, strain trk1, active compounds read low 0.996 | locus YJL134W, strain LCB3, active compounds read low 1.01 | locus YJL154C, strain vps35, active compounds read low 1 | locus YJL164C, strain tpk1, active compounds read low 1 | locus YJL166W, strain qcr8, active compounds read low 0.991 | locus YJL168C, strain set2, active compounds read low 0.992 | locus YJL187C, strain SWE1 (second series), active compounds read low 1.01 | locus YJL187C, strain SWE1, active compounds read low 1
